Assay [1] can be described thus: resazurin metabolic signal in HepG2 cells – cell-based, resazurin fluorescence, 24 h, PK04 Diversity Set, profiling panel (AID 1172). The conditions noted are these: HepG2 viability, higher = more signal. In general terms: Alamar Blue is a resazurin reagent that responds to reducing activity.
Assay [2] can be described thus: budding yeast growth changes without added modifier – OD600, strain BY4716, 24 h, basal condition, primary screen (AID 1173). The conditions noted are these: S. cerevisiae BY4716 growth, OD600, 24 h; higher = more signal, called active from +8 up or from −8 down.
The nature of assay [3]: viability profiling in MM1S myeloma cells – cell-based, resazurin fluorescence, basal, 24 h, PK04 Diversity Set, profiling panel (AID 1174).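 Further: MM1S multiple myeloma cell line.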 The settings on record: higher = more signal, called active from +8 up or from −8 down.
Assay [4] has as its target Dihydroorotate dehydrogenase (quinone), mitochondrial (Plasmodium falciparum (isolate 3D7)) (UniProt Q08210). The assay is described as follows: inhibition of P. falciparum DHODH – biochemical, C-terminal His tag, absorbance 600 nm, primary screen (AID 1175).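 Further: recombinant parasite enzyme with a five histidine tag at its C terminus.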 The settings on record: PfDHODH enzyme, DCIP absorbance 600 nm; higher = more signal, called active from +8 up or from −8 down.

Assay [5] can be described thus: inhibition of PAO1 biofilm formation – strain PAO1, LB-PBS medium, absorbance 600 nm, primary screen (AID 1176). The settings on record: P. aeruginosa PAO1 growth/biofilm, A600, 12 h; higher = more signal.
Assay [6] is described as follows: growth modulation of vineyard yeast isolate – strain RM11-1a, OD600, basal, 24 h, primary screen (AID 1177).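 Further: cultures grown under basal conditions with no added stressor.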 The conditions noted are these: S. cerevisiae RM11-1a growth, OD600, 24 h; higher = more signal, called active from +8 up or from −8 down.
Assay [7] can be described thus: growth of efflux-deficient E. coli DRC39 – strain DRC39, OD650, 24 h, E. coli filamentation inducers, primary screen (AID 1178).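 Further: growth measured as culture turbidity by optical density at 650 nm.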 The conditions noted are these: E. coli DRC39 acrAB, higher = more signal, called active from +8 up or from −8 down.
Assay [8] is described as follows: growth of efflux-deficient E. coli DRC39 – strain DRC39, OD650, 48 h, E. coli filamentation inducers, primary screen (AID 1179).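 Further: screen aims at cell division blockers that make cells filament.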 The conditions noted are these: E. coli DRC39 delta-acrAB growth, higher = more signal, called active from +8 up or from −8 down.
Assay [9] in a line: viability profiling in RPMI8226 myeloma cells – cell-based, resazurin fluorescence, basal, 24 h, PK04 Diversity Set, profiling panel (AID 1180).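 Further: RPMI8826 multiple myeloma cell line at 5000 cells per well.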 The conditions noted are these: higher = more signal.
The target of assay [10] is E3 ubiquitin-protein ligase XIAP (Homo sapiens) (UniProt P98170). The assay is described as follows: small molecules binding XIAP protein – biophysical, small-molecule microarray, fluorescence 635 nm, primary screen (AID 1181).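 Further: score merges 667 nm emission and signal to noise over triplicate slides.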 The settings on record: higher = more signal.
Sequence of E3 ubiquitin-protein ligase XIAP (Homo sapiens) (P98170 whole entry, looked up, the tested form may be a part): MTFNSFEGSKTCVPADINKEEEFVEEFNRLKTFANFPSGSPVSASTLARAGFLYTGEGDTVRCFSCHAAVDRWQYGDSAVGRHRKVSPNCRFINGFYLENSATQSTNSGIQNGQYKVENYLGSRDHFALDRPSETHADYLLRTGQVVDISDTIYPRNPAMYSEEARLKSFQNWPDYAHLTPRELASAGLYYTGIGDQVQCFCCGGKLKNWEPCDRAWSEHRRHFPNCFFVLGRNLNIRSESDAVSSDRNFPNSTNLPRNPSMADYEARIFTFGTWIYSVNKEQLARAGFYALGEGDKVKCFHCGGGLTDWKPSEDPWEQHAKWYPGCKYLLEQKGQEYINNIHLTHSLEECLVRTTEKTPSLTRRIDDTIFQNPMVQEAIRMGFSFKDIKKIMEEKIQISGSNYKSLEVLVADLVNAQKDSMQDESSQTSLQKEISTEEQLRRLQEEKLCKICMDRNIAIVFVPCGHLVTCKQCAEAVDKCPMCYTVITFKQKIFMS
Assay [11] has as its system XIP peptide (Xip251-270) binding. The assay is described as follows: XIP fragment 251-270 binding compounds – biochemical, small-molecule microarray, fluorescence 635/667 nm, 0.1 µg/mL protein, primary screen (AID 1182). The settings on record: fluorescent protein binding, 635 nm, higher = more signal, called active from +8 up or from −8 down.
Assay [12] has as its system XIP peptide (Xip251-270). The assay is described as follows: compounds binding XIP fragment 251-270 – biochemical, small-molecule microarray, fluorescence 635/667 nm, 0.5 µg/mL protein, primary screen (AID 1183). The settings on record: fluorescence 635 nm, higher = more signal.
Assay [13] is described as follows: blood-stage malaria parasite viability loss – strain 3D7, DAPI fluorescence, 100 nL, primary screen (AID 1184).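 Further: parasites grown inside human red blood cells in medium with human serum.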 The conditions noted are these: P. falciparum 3D7 growth, 3 d, higher = more signal.
In assay [14] the target is Homeobox protein Hox-A13 (Mus musculus) (UniProt Q62424). The assay is described as follows: disruptors of Hoxa13 oligonucleotide interaction – biochemical, fluorescence polarization, labeled oligonucleotide, primary screen (AID 1185). The settings on record: Hoxa13:DNA binding, 15 min, higher = more signal, called active from +8 up or from −8 down. A general note: Fluorescence polarisation rises when a labelled molecule tumbles more slowly, as on binding a larger partner.
Sequence of Homeobox protein Hox-A13 (Mus musculus) (Q62424 whole entry, looked up): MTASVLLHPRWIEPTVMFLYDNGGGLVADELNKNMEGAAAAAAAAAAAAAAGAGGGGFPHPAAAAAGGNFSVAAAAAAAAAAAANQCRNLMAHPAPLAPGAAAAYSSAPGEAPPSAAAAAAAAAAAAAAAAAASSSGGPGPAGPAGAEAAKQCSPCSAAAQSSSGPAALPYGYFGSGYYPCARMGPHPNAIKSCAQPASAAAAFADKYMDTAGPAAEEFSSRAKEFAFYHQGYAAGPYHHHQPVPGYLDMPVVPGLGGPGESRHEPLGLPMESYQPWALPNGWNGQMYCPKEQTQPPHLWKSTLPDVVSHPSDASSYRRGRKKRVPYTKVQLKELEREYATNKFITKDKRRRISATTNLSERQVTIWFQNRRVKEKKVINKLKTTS

A short description of assay [15]: blockers of DNA damage checkpoint Chk1 activation – imaging, HeLa, hydroxyurea, phospho-Chk1 antibody, percent positive cells, primary screen (AID 1186). The conditions noted are these: hydroxyurea-induced phospho-Chk1 immunofluorescence imaging, higher = more signal.
The nature of assay [16]: blockers of DNA damage checkpoint Chk1 activation – imaging, HeLa, hydroxyurea, phospho-Chk1 nuclear intensity, primary screen (AID 1187). The conditions noted are these: hydroxyurea-induced phospho-Chk1 immunofluorescence imaging, higher = more signal.

The source made the active and inactive calls. Unless noted, how the calls were made is not given here.

Sequence of Dihydroorotate dehydrogenase (quinone), mitochondrial (Plasmodium falciparum (isolate 3D7)) (Q08210 whole entry, looked up): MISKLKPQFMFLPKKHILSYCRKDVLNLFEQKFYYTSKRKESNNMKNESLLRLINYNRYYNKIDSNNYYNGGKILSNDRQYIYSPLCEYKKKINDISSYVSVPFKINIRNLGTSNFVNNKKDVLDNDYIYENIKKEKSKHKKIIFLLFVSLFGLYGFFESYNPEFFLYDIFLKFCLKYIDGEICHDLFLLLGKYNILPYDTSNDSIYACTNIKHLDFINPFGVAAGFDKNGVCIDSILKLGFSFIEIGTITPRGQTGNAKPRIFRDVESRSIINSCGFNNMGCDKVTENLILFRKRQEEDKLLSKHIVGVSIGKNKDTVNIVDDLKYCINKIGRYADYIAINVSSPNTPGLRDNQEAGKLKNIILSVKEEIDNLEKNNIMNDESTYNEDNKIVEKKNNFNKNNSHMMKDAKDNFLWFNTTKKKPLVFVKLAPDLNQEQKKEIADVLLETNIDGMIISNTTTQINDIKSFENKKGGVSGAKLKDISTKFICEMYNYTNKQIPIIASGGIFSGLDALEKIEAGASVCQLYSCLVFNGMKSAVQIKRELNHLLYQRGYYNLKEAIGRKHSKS

On to `COC(=O)[C@@]1(Cc2ccc(OC)cc2)[C@H]2c3cc(C(=O)N(C)C)n(Cc4nc5ccccc5[nH]4)c3C[C@H]2CN1C(=O)c1ccccc1`, for which the z-score was 0.014 in [1]; 1.03 (inactive) in assay [2]; -1.45 (inactive) in assay [3]; -0.0982 (inactive) in [5]; 1.11 (inactive) in assay [6]; -0.614 (inactive) in assay [7]. For the same compound, the z-score in assay [8] was -1.18 (inactive); in assay [9], -2.51; in assay [13], -1.17; in assay [14], -3.08 (inactive); in [15] it was 0.399 (inactive); in assay [16] it was 0.0842 (inactive). Moreover, the composite z-score was -0.291 (inactive) in assay [4], 0.382 in [10], 0.469 (inactive) in assay [11] and 0.599 in assay [12].

Turning to `COCCOC(=O)N1C(=O)[C@@]2(c3cc(C#CC4(O)CCCCCC4)ccc31)[C@H](c1ccccc1OCCO)N1[C@H](c3ccccc3)[C@H](c3ccccc3)OC(=O)[C@H]1[C@@H]2C(N)=O`, the z-score in assay [1] was -1.51; in assay [2], 1.53 (inactive); in assay [3] it was -8.29 (active); in [5] it was 1.91 (inactive); in assay [6], 2.91 (inactive); in assay [7], -0.197 (inactive). Moreover, the z-score is -0.31 (inactive) in assay [8]; -6.79 in [9]; -2.07 in assay [13]; -2.04 (inactive) in [14]; 0.141 (inactive) in assay [15]; -0.377 (inactive) in assay [16]. Moreover, the composite z-score in assay [4] is 0.173 (inactive); in assay [10], -0.287; in assay [11], 0.151 (inactive); in assay [12], 0.774.

Regarding `COc1cc2c(cc1OC)CN(C(=O)[C@H]1[C@@H]3C(=O)O[C@@H](c4ccccc4)[C@@H](c4ccccc4)N3[C@@H](c3ccc(OCCO)cc3)[C@]13C(=O)Nc1ccc(C#CC4(O)CCCCCC4)cc13)CC2`, the z-score in assay [1] is 0.0686; in assay [2] it was 1.19 (inactive); in assay [3], 0.122 (inactive); in assay [5] it was 2.91 (inactive); in [6], 3.28 (inactive); in assay [7] it was 0.457 (inactive). In addition, the z-score in [8] was 1.25 (inactive); in [9], 0.378; in assay [13] it was -1.88; in [14] it was 2.98 (inactive); in [15] it was -0.647 (inactive); in [16], -1.2 (inactive). Also, the composite z-score in assay [4] was -0.143 (inactive); in [10] it was -0.0011; in [11], 0.63 (inactive); in assay [12] it was 0.803.

Regarding `CC(=O)n1cc(C(O)C2C=CC3C(=O)N(Cc4ccccc4)C(=O)C3N2n2cnnc2)c2ccccc21` (stereo not given), the z-score in assay [1] was -0.227; in assay [2], 0.319 (inactive); in [3], -0.929 (inactive); in [5], -0.514 (inactive); in [6], -0.371 (inactive); in assay [7], -1.34 (inactive). In addition, the z-score in assay [8] was -1.4 (inactive); in [9] it was -1.27; in assay [13], -0.15; in assay [14], -3.16 (inactive); in assay [15], 1.19 (inactive); in assay [16], 0.239 (inactive). Further, the composite z-score was -0.351 (inactive) in assay [4], 0.764 in [10], 0.097 (inactive) in assay [11] and 0.008 in assay [12].

`O=C1NC(=O)C2C1C=CC(C(O)c1cc(C(F)(F)F)cc(C(F)(F)F)c1)N2Nc1ccc(Cl)cc1Cl` (stereo not given): the z-score in [1] is -1.71; in assay [2] it was -4.29 (inactive); in assay [3], -1.99 (inactive); in assay [5], 1.43 (inactive); in assay [6] it was 1.1 (inactive); in [7] it was -1.14 (inactive). Further, the z-score in assay [8] was -1.13 (inactive); in assay [9] it was -2.37; in assay [13] it was 0.0295; in [14], -5.48 (inactive); in assay [15], 1.15 (inactive); in assay [16], 1.26 (inactive). Further, the composite z-score in assay [4] was -0.195 (inactive); in assay [10] it was 0.214; in assay [11], 1.75 (inactive); in [12] it was 0.154.

As for `COC(=O)[C@@]1(Cc2ccc(F)cc2)[C@H]2c3cc(C(=O)N4CCCC4)n(CCF)c3C[C@H]2CN1C(=O)c1ccccc1`, the z-score in [1] was -0.282; in [2], -0.273 (inactive); in assay [3] it was -0.547 (inactive); in [5], 0.84 (inactive); in [6] it was 0.24 (inactive); in [7] it was -0.239 (inactive). For the same compound, the z-score is -0.311 (inactive) in assay [8]; -0.185 in assay [9]; -0.815 in assay [13]; -4.62 (inactive) in assay [14]; -0.323 (inactive) in [15]; -0.593 (inactive) in [16]. Also, the composite z-score is -0.41 (inactive) in [4], -0.233 in assay [10], 2.43 (inactive) in assay [11] and -0.352 in assay [12].

Regarding `CCCc1cccc(=O)o1`, the z-score in assay [1] is 0.866; in assay [2], 0.68 (inactive); in assay [3], 0.821 (inactive); in assay [5], 0.353 (inactive); in [6] it was -0.243 (inactive); in assay [7] it was -0.161 (inactive). The z-score is 0.846 (inactive) in assay [8]; 0.819 in assay [9]; 0.581 in assay [13]; -1.77 (inactive) in [14]; 0.0999 (inactive) in assay [15]; 0.549 (inactive) in assay [16]. For the same compound, the composite z-score in assay [4] is -0.661 (inactive); in assay [10] it was -0.0721; in assay [11] it was 0.684 (inactive); in [12] it was -0.0514.

Turning to `COC(=O)C[C@H]1O[C@]2(C(=O)N(C)c3ccccc32)[C@@H](C)[C@@H]1[Si](C)(C)c1ccc(C)cc1`, the z-score in assay [1] was -0.501; in assay [2], -2.64 (inactive); in [3], 1.47 (inactive); in [5] it was -0.884 (inactive); in assay [6], 0.155 (inactive); in [7], 1.37 (inactive). The z-score in assay [8] is -0.466 (inactive); in assay [9] it was 0.789; in assay [13], -2.09; in assay [14], -5.95 (inactive); in assay [15], 0.0207 (inactive); in assay [16] it was 0.0333 (inactive). Besides, the composite z-score in assay [4] was 0.0559 (inactive); in assay [10] it was -0.0172; in assay [11], 0.611 (inactive); in [12], 0.336.

Consider `O=c1cccc(-c2ccc(C(F)(F)F)cc2)o1`, for which the z-score in assay [1] was -0.0559; in assay [2], -9.38 (active); in [3], 0.0889 (inactive); in [5], 0.0767 (inactive); in [6], -0.962 (inactive); in assay [7], -0.865 (inactive). In addition, the z-score in assay [8] is -0.325 (inactive); in [9], 0.263; in assay [13] it was 1.39; in assay [14], -1.7 (inactive); in assay [15] it was 0.264 (inactive); in assay [16] it was 0.197 (inactive). Moreover, the composite z-score is -0.723 (inactive) in assay [4], 0.0535 in [10], 0.338 (inactive) in assay [11] and -0.256 in assay [12].

As for `COc1cc(CO)cc(I)c1O[C@H]1C=C(C(=O)NCCO)C[C@@H](N(CC2CCCCC2)C(=O)c2ccc(C(F)(F)F)cc2)[C@@H]1O`, the z-score in [1] was 0.445; in assay [2], -1.02 (inactive); in [3], -0.327 (inactive); in [5] it was 0.425 (inactive); in assay [6], 0.183 (inactive); in assay [7], 0.342 (inactive). For the same compound, the z-score in assay [8] was 0.212 (inactive); in assay [9], 0.508; in assay [13] it was 1.09; in [14], -6.43 (inactive); in assay [15], -0.409 (inactive); in assay [16] it was -0.884 (inactive). Besides, the composite z-score in assay [4] is 0.345 (inactive); in assay [10] it was 0.0859; in assay [11], -0.175 (inactive); in assay [12], 0.516.

These data come from PubChem BioAssay.
